This passage reports Potency, viability and activity change, negative = inhibition results from PubChem BioAssay (NCATS).

Inconclusive results are not listed. A number with no mark means an inactive call. Calls of active or inactive are those of the source. Calls follow the shape of the dose curve; as a rule, active = well fitted curve in the direction sought with a large enough effect; inconclusive = small, poorly fitted or top-dose-only effect, or another doubt; inactive = no such curve, though single readings can be large; an effect the other way counts as inactive or inconclusive.

Assay [1] can be described thus: qHTS for Inhibitors of the Aldehyde Dehydrogenase Family (ALDH1A2, ALDH1A3, ALDH2, ALDH3A1) (AID 2061307). Also: nearly all actives have a fitted effect of over 50% in size. As to Potency: test system not described further here; potency is read from the fitted curve at half-maximal effect. As to activity change, negative = inhibition: % is scaled to controls: 0 for no effect and ±100 for the full control effect. In general terms: In qHTS, concentration-response curves come from the screen itself.
Assay [2] has as its target Aldehyde dehydrogenase, mitochondrial (Homo sapiens) (UniProt P05091). The assay can be described thus: qHTS for Inhibitors of the Aldehyde Dehydrogenase Family (ALDH2) Primary screen (AID 2061308).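 Also: plate controls were vehicle for no effect and reference inhibitor for full effect; nearly all actives have a fitted effect of over 55% in size.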
For assay [3], the target named is Retinaldehyde dehydrogenase 3 (Homo sapiens) (UniProt P47895). Description: qHTS for Inhibitors of the Aldehyde Dehydrogenase Family (ALDH1A3) Primary screen (AID 2061315).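 Also: plate controls were DMSO vehicle for no effect and reference inhibitor for full effect.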
The target in assay [4] is Aldehyde dehydrogenase 1A1 (Homo sapiens) (UniProt P00352). The assay can be described thus: qHTS for Inhibitors of the Aldehyde Dehydrogenase Family (ALDH1A1) Confirmatory screens (AID 2061316). Also: nearly all actives have a fitted effect of over 65% in size. Also: potency is read from the fitted curve at half-maximal effect. As to activity change, negative = inhibition: % is scaled to controls: 0 for no effect and ±100 for the full control effect.
A short description of assay [5]: BET inhibitor-based combinations targeting novel dependencies in MECOM-rearranged (r) AML: SET-2 cell line (AID 2202231).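 Also: plate controls were DMSO treated cells for no effect and wells without cells for full effect; nearly all actives have a fitted effect of over 35% in size.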 The following applies: SET-2 AML cells viability, CellTiter-Glo luminescence, 48 h; viability: active compounds read low, series mostly up to about 46 µM. Put shortly: (§1)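 AML cell lines seeded at 500 cells/well, treated with 11-point dose curves for 48 h. Viability by CellTiter-Glo luminescence, normalised to DMSO and empty wells; activity expressed as AUC and per-cell-line Z-transformed AUC.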
On the technique in general: ATP-based viability assays read luminescence as a measure of living cells.

A short description of assay [6]: BET inhibitor-based combinations targeting novel dependencies in MECOM-rearranged (r) AML: MV-4-11 cell line (AID 2202233). Also: potency is read from the fitted curve at half-maximal effect; nearly all actives have a fitted effect of over 45% in size. Put shortly: (§2)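 Cells at 500/well were exposed for 48 hr to MIPE v5.0 drugs as 11-point dose curves. Viability was read by CellTiter-Glo luminescence and normalized to DMSO and empty-well controls. Activity was expressed as AUC and per-cell-line Z-AUC.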

Assay [7] can be described thus: BET inhibitor-based combinations targeting novel dependencies in MECOM-rearranged (r) AML: UCSD-AML1 cell line (AID 2202235).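 Also: series mostly up to about 46 µM; plate controls were DMSO vehicle wells for no effect and blank wells for full effect; nearly all actives have a fitted effect of over 40% in size.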 In short, it runs like this:
as §2

A short description of assay [8]: BET inhibitor-based combinations targeting novel dependencies in MECOM-rearranged (r) AML: AML-191 cell line (AID 2202236;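 also: plate controls were vehicle wells for no effect and wells without cells for full effect; nearly all actives have a fitted effect of over 35% in size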). Put shortly: as §1
A short description of assay [9]: BET inhibitor-based combinations targeting novel dependencies in MECOM-rearranged (r) AML: AML-194 cell line (AID 2202237;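 also: plate controls were vehicle wells for no effect and wells without cells for full effect; nearly all actives have a fitted effect of over 40% in size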). In short, it runs like this:
as §1

Assay [10] deals with Retinaldehyde dehydrogenase 3 (Homo sapiens) (UniProt P47895). The assay can be described thus: qHTS for Inhibitors of the Aldehyde Dehydrogenase Family (ALDH1A3) Confirmatory screens (AID 2061311). Also: nearly all actives have a fitted effect of over 60% in size. Also: potency is read from the fitted curve at half-maximal effect. As to activity change, negative = inhibition: % is scaled to controls: 0 for no effect and ±100 for the full control effect.
Assay [11] concerns the target Retinal dehydrogenase 2 (Homo sapiens) (UniProt O94788). The assay can be described thus: qHTS for Inhibitors of the Aldehyde Dehydrogenase Family (ALDH1A2) Confirmation screens (AID 2061314). Also: nearly all actives have a fitted effect of over 65% in size. Also: potency is read from the fitted curve at half-maximal effect.

Take `COc1ccc(C2Nc3ccccc3C(=O)N2CCc2ccccc2)cc1COc1ccc(NC(C)=O)cc1` (stereo unspecified): the Potency in assay [1] is 5.65 µM (active). Moreover, the Potency entry in assay [2] and in [3] was “inactive” throughout.

In the case of `O=C(O)c1ccc(-n2cccc2/C=C2\SC(=O)N(Cc3ccc(F)cc3)C2=O)cc1`, in [1], the Potency is 7.98 µM (active). In addition, the Potency entry in assay [2] and in assay [3] was “inactive” throughout.

In the case of `COc1cccc(CNc2ccc(S(=O)(=O)Nc3ccc(C)nc3)cc2)c1O`, the Potency entry in [1], in [2], in [3] and in [4] was “inactive” throughout.

Consider `O=S(=O)(c1ccc2c(c1)OCO2)N1CCN(S(=O)(=O)c2c(F)cccc2F)CC1`, for which the Potency result in assay [1], in assay [2] and in assay [3] was “inactive” throughout.

In the case of `Cc1ccc(-n2c(C)cc(-c3nnc4n3CCCCC4)c2C)cc1`, the Potency result in assay [1], in [2], in [3], in [7], in assay [8] and in [9] was “inactive” each time. Also, the figures for the Potency in assay [4] and in [6] were 20.1 µM (active) and 23.5 µM (active), respectively. Also, the viability – broadly, a read-out of living cells in per cent, often relative to untreated cells – in [5] is 104%.

Take `N[C@@H](Cc1ccc(OS(=O)(=O)c2cccnc2)cc1)C(=O)N1CCN(c2ccccc2)CC1`: the Potency is 5.65 µM (active) in assay [1] and 10.1 µM (active) in assay [4]. For the same compound, the Potency entry in [2] and in assay [3] was “inactive” each time.

As for `COc1ccc(C2Nc3ccccc3C(=O)N2Cc2ccccc2OC)cc1COc1ccc(NC(C)=O)cc1` (stereo unspecified), the results for the Potency in [1] and in assay [4] were 2.25 µM (active) and 22.5 µM (active), respectively. Further, the Potency entry in assay [2] and in assay [3] was “inactive” each time.

`N#Cc1ccc(CNc2nc(-c3ccccc3C(F)(F)F)nc3ccccc23)cc1`: the Potency in assay [1] was 17.9 µM (active); in assay [4] it was 14.2 µM (active). Further, the Potency entry in assay [2] and in assay [3] was “inactive” each time.

As to `COc1cccc(CN2C(=O)c3ccccc3NC2c2ccc(OC)c(COc3ccc(NC(C)=O)cc3)c2)c1` (stereo unspecified), the Potency in assay [1] was 3.55 µM (active). For the same compound, the Potency result in [2] and in [3] was “inactive” in each case.

Take `N#Cc1nc(Nc2cccc(Cl)c2)nc(NC2CCCC2)n1`: the Potency in [1] is 0.708 µM (active). In addition, the Potency entry in [2] and in [3] was “inactive” in each case.

With `COc1ccc(C2Nc3ccccc3C(=O)N2C2CCCC2)cc1COc1ccc(NC(C)=O)cc1` (stereo unspecified), the Potency in assay [1] is 1.59 µM (active); in assay [4], 20.1 µM (active). The Potency result in assay [2] and in assay [3] was “inactive” throughout.

Turning to `COc1ccc(C2Nc3ccccc3C(=O)N2Cc2ccco2)cc1COc1ccc(NC(C)=O)cc1` (stereo unspecified), the Potency result in assay [1], in assay [2] and in assay [3] was “inactive” each time.

As for `CC(=O)c1cccc(-c2csc(N3CCC(C(N)=O)CC3)n2)c1`, the Potency in assay [1] was 11.3 µM (active); in assay [4], 5.65 µM (active). In [2], the Potency result was “inactive”.

For the compound `Cc1ccc(S(=O)(=O)Nc2cnccc2C(=O)Nc2nc(C(=O)O)cs2)cc1`, the Potency entry in assay [1], in assay [11] and in assay [3] was “inactive” in each case. Further, the Potency in assay [10] is 20.1 µM (active).

Regarding `O=C(O)c1ccc2c(c1)C(=O)N(CCc1ccc(O)cc1)C2=O`, the Potency entry in assay [1], in [10], in [11], in assay [3] and in [4] was “inactive” each time.

For the compound `COc1ccc2c(c1)c(C(=O)CN(C)C)c(C)n2C`, the Potency result in assay [1], in assay [10], in assay [11] and in assay [4] was “inactive” throughout.

For `CCC(=O)Nc1ccc(S(=O)(=O)NCc2ccc3c(c2)CCN3C(=O)c2ccc(C)cc2)cc1`, the Potency entry in [1], in assay [10] and in [11] was “inactive” each time.

In the case of `CN(C)c1ccc(-c2cc[nH]c(=O)c2N)cc1`, the Potency in [1] was 12.7 µM (active); in [10] it was 20.1 µM (active); in [11] it was 0.225 µM (active); in [4] it was 4 µM (active). Further, the Potency result in assay [3] is “inactive”.

For the compound `Cc1cc(C)cc(-c2ccc(C=O)cc2)c1`, the Potency entry in [1], in assay [10], in assay [11] and in assay [4] was “inactive” in each case.

Consider `CN(C)c1cccc(-c2cnc(N3CCC(c4ncc[nH]4)CC3)s2)c1`, for which the Potency in [1] is 10.1 µM (active); in [10] it was 4 µM (active); in [4], 0.201 µM (active). For the same compound, the Potency entry in [11] and in [3] was “inactive” each time.

`O=C1Nc2cc(Cl)ccc2/C1=C\c1cc(Cl)c(O)c(Cl)c1`: the Potency in assay [1] is 3.57 µM (active); in assay [11], 25.2 µM (active); in assay [4], 22.5 µM (active). For the same compound, the Potency result in assay [10] and in assay [3] was “inactive” each time.

Regarding `O=C(C1CCN(Cc2ccccc2-c2ccccc2F)CC1)N1CCN(Cc2ccccc2)CC1`, the Potency entry in assay [1], in assay [10] and in assay [11] was “inactive” in each case.

Take `COc1ccc(C2Nc3ccccc3C(=O)N2Cc2ccco2)cc1COc1ccc(N)cc1` (stereo unspecified): the figures for the Potency in assay [1], in assay [11] and in assay [4] were 1.79 µM (active), 4.49 µM (active) and 1.79 µM (active), respectively. Besides, in assay [10], the activity change, negative = inhibition was -17.5% [at 0.022 µM]. In assay [3], the Potency entry is “inactive”.

As for `O=C(O)CN1C(=O)/C(=C/c2ccc(-c3cccc(Cl)c3)o2)SC1=S`, the figures for the Potency in [1], in [11] and in assay [4] were 11.3 µM (active), 22.5 µM (active) and 7.98 µM (active), respectively. Besides, the Potency result in [10] and in assay [3] was “inactive” in each case.

Take `CC(=O)c1ccc(N2CCN(C(=O)CCS(=O)(=O)c3ccc4c(c3)oc(=O)n4C)CC2)cc1`: the Potency entry in assay [1] was “inactive”. Moreover, the Potency in assay [10] was 16.2 µM (active).

Regarding `Cc1nc(C(C)Nc2ncnc3ccc(-c4ccc5c(c4)OCO5)cc23)cs1` (stereo unspecified), the Potency entry in [1], in assay [10], in [11] and in [3] was “inactive” throughout.

Turning to `COc1cccc(CNC(=O)c2ccc3c(c2)sc2nc(-c4ccccc4)cn23)c1OC`, the Potency result in [1], in [10] and in [11] was “inactive” throughout.

In the case of `COc1cccc(S(=O)(=O)N2CCC3(CC2)CC(CC(=O)NC2CC2)CCO3)c1` (stereo unspecified), the Potency result in [1] and in [10] was “inactive” throughout.

With `COc1ccc(Cl)cc1C(=O)NCc1nnc2cc(-c3nc(C)no3)ccn12`, the Potency result in assay [1], in [10], in [11] and in assay [4] was “inactive” in each case.

As to `O=S1(=O)N=C(Oc2cccc3ccccc23)c2ccccc21`, the figures for the Potency in assay [1], in assay [10] and in [11] were 2.83 µM (active), 5.04 µM (active) and 12.7 µM (active), respectively.

`Cc1sc(NC(=O)Cc2ccc3c(c2)OCO3)nc1-c1ccc2c(c1)CCN2`: the Potency is 20.1 µM (active) in assay [1], 12.7 µM (active) in assay [10], 4 µM (active) in [11] and 3.18 µM (active) in assay [4]. Also, the Potency entry in [3] was “inactive”.
